# About 18,000 (9%) of roughly 200,000 compounds were called active. This excerpt belongs to a sample that is enriched for actives. Values without a mark were called inactive. Rule as the data show it: active = inhibition above about 50%; inactive = the rest.
# Test: Leishmania major promastigote growth inhibition, primary screen (AID 1063);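 also: promastigotes grown with compound for 44 hours at 28 °C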
# Details: Leishmania major promastigotes, resazurin fluorescence viability; at 10 µM; active compounds read high
row,Compound,inhibition
1,CCCNCc1cc(OCC)c(OCC(=O)Nc2ccccc2)cc1Br,33.5%
2,COc1ccc(F)cc1C(=O)C1CCCN(C(=O)CCc2ccccn2)C1 (configuration not stated),-6.74%
3,Cc1sc2ncnc(Sc3nc4ccccc4s3)c2c1C,7.91%
4,CCOC(=O)c1cnc2[nH]c3ccccc3n2c1=O,7.85%
5,CC(=O)NC(Cc1ccc(F)c(F)c1)C(=O)NC1CCN(c2nnnn2-c2ccccc2)CC1 (configuration not stated),9.51%
6,COc1cccc(NC(=S)NCCCN2CCOCC2)c1,1.1%
7,Nc1ccc(C(=O)NCc2ccccc2)cc1,-6.94%
8,CN(C)c1ccc(/C=C/C(=O)c2ccc(C(C)(C)C)cc2)cc1[N+](=O)[O-],27.1%
9,Clc1ccc(-n2nnnc2-c2cnc(-c3ccccn3)nc2-c2cccs2)cc1,61.2% (active)
10,C/C(=N\Nc1nc2ccccc2[nH]1)c1cccs1,77.2% (active)
11,O=C(NCC(=O)N(CC1CCCO1)C(C(=O)NC1CCCCC1)c1ccccc1)c1ccco1 (configuration not stated),-4.69%
12,O=C(NCc1ccco1)C1CCCN(S(=O)(=O)c2ccccc2)C1 (configuration not stated),-0.05%
13,CCOc1cc(C)c(Cl)cc1S(=O)(=O)n1nnc2ccccc21,1.2%
14,CCN(CC)C(=O)Cn1cc(S(=O)(=O)CC(=O)NCc2ccc3c(c2)OCO3)c2ccccc21,-2.2%
15,CCOP(=O)(OCC)C(Nc1cccc(C)c1)c1ccc(F)cc1 (configuration not stated),61.2% (active)
16,CCc1nnc(NC(=O)CCCSc2nc3ccccc3[nH]2)s1,12.7%
17,Cc1ccccc1OCC(O)CN1CCN(c2ccccn2)CC1 (configuration not stated),3.89%
18,COCn1c(COc2ccccc2)nc2ccccc21,1.65%
19,Cc1ccccc1NC(=S)N(CCCN1CCOCC1)Cc1cccs1,61.8% (active)
20,COc1ccc(OCCCn2cccc2/C=C2/C(=N)N3OC(C)=CC3=NC2=O)cc1,21.9%
21,COc1ccc(C2=NN(c3nc4ccccc4s3)C(=O)C2)cc1,-7.22%
22,COc1ccc(/C=C(/NC(=O)c2ccc(C)cc2)c2nc3ccccc3[nH]2)cc1OC,16.1%
23,C/C(=N\NC(=O)Cc1ccc(Cl)cc1)c1ccccn1,100% (active)

row,Compound,inhibition
1,COc1ccc(NS(=O)(=O)c2ccc(NC(C)=O)cc2)cc1OC,-3.17%
2,Cc1ccc(N2NC(=O)/C(=C/C=C/c3ccco3)C2=O)cc1C,15.2%
3,O=C(CSc1cccc[n+]1[O-])NCCCc1ccccc1,1.17%
4,CCN(CC)S(=O)(=O)c1ccc(Cl)c(C(=O)NC(C)C(c2cccs2)N2CCCC2)c1 (configuration not stated),10.7%
5,C=CCC(C(=O)c1ccccc1)[N+](C)(C)CC=C (configuration not stated),-3.06%
6,COc1ccc(C(=O)NC(=S)NNC(=O)CCc2ccccc2)cc1,93.2% (active)
7,CCc1ccccc1NC(=O)/C(=C/c1ccccc1)c1ccccc1,66% (active)
8,CCCCN(CC)CCCNC(=O)c1ccc(CSc2nc3ccncc3[nH]2)cc1,-5.43%
9,Cc1[nH][nH]c(=O)c1C(c1ccc(-c2ccc(Cl)cc2)o1)c1c(C)[nH][nH]c1=O,100% (active)
10,CNCC(O)CN1CCN(c2ccccc2OC)CC1 (configuration not stated),-6.68%
11,Cc1nc2ccc(NC(=S)N3CCC(C)CC3)cc2nc1C,-1.44%
12,O=C(NCCc1ccc(F)cc1)c1n[nH]c2ccccc12,3.08%
13,c1ccc2c(c1)OCC(CNc1ncnc3nc[nH]c13)O2 (configuration not stated),-3.1%
14,CCOc1ccc(-n2c(O)c(/C=N/Nc3nc(C)cc(C)n3)c3ccccc3c2=O)cc1,14%
15,O=C(CCc1ccccc1)Nc1ccc(NC(=O)C2CCCCC2)nc1,6.33%
16,COc1cc(NC(=S)N2CCCC(C)C2)c(OC)cc1Cl (configuration not stated),6.09%
17,Cc1ccc(C(C)(C)C)c(OCCCCN2CCCC2)c1,87.1% (active)
18,Cc1cc(C)nc(/N=C2\NC(=O)CC(C(=O)O)N2c2ccc(Cl)cc2Cl)n1 (configuration not stated),-2.66%
19,FC(F)(F)c1cccc(NC(=S)Nc2cccc(Cl)c2)c1,75.6% (active)
20,Cc1nccn1CC(=O)N/N=C/c1ccc(O)c(O)c1,-6.58%
21,COc1ccc(CC(=O)Nc2ccc(C(=O)NC(C)(C)C)cc2)cc1,-5.15%
22,CCOC(=O)c1[nH]cnc1C(=O)Nc1ccccc1C,4.69%
23,COC(=O)c1ccc(NC(=O)CSc2nnc(-c3ccncc3)n2C)cc1,5.08%

row,Compound,inhibition
1,O=S(=O)(c1ccc(Br)cc1)n1ccc2ccccc21,90.7% (active)
2,COC(=O)c1ccc(NC(=O)CSc2nnc(CNc3ccc(OC)cc3)n2C)cc1,9.68%
3,C/C(CC(=O)Nc1ccc(C)cc1C)=N\NC(=O)C(C)C,13.4%
4,CCOc1ccc(NC(=O)CC2C(=O)N(c3ccccc3)C(=O)N2CCOC)cc1 (configuration not stated),-1.57%
5,COC(=O)c1ccccc1NC(=O)c1ccccc1NS(C)(=O)=O,-0.37%
6,CCOC(=O)C(CC)/C(C)=N\NC(=O)c1cccc(C)c1 (configuration not stated),-5.28%
7,C/C(=N\NC(=S)NCc1ccccc1)c1ccc(Cl)cc1,1.34%
8,COc1ccc(OC)c(C(=O)c2coc3ccc(OC)cc23)c1,6.9%
9,COc1ccc(NS(=O)(=O)c2ccc(O)c(C(=O)OCC(=O)NC3CCCCC3)c2)cc1,-3.84%
10,CCOC(=O)C1(Cc2cccc(OC)c2)CCN(Cc2csc(C(C)=O)c2)CC1,92.9% (active)
11,O=C(O)c1n[nH]nc1-c1ccccc1,-4.14%
12,COc1ccc(C(=O)NC(=O)CSc2nnc(-c3ccco3)n2-c2ccccc2)cc1,-4.51%
13,COc1ccc(CCn2ccc(O)c(Cc3ccc(Cl)cc3Cl)c2=O)cc1OC,7.61%
14,O=C(CCCO)N/N=C/c1cc(Br)ccc1O,12.7%
15,Cc1cc(/C=C2\SC(=Nc3ccc(N4CCOCC4)cc3)N(C)C2=O)c(C)n1-c1cccnc1,0.4%
16,CS(=O)(=O)N(CC(=O)N1CCN(Cc2ccccc2)CC1)c1ccc2c(c1)OCCO2,-0.45%
17,Oc1oc(-c2ccccc2Br)nc1/C=N/c1ccccn1,-5.62%
18,CCOC(=O)Cc1csc(NC(=O)CSc2nc(C)cc(=O)[nH]2)n1,-12.1%
19,CCOC(=O)C1C(=O)C=C(c2ccc(OC)cc2)CC1c1ccco1 (configuration not stated),0.83%
20,CCOc1ccc(NC(=O)CN(C)CC(=O)NC(C)c2ccccc2)cc1OCC (configuration not stated),-1.35%
21,S=c1[nH]nc(Nc2ccccc2)s1,-10.1%
22,CCOc1cc(/C=N/O)ccc1OCc1ccccc1F,-1.85%
23,S=C(Nc1cccc(Cl)c1)Nc1ccc2cn[nH]c2c1,10.9%

row,Compound,inhibition
1,CCOc1ccc(NC(=S)N2CCC(N(C)CC3CCCO3)CC2)cc1 (configuration not stated),96.2% (active)
2,CC(CNc1ccc([N+](=O)[O-])c2cccnc12)Nc1c([N+](=O)[O-])cc(C(F)(F)F)cc1[N+](=O)[O-] (configuration not stated),76.9% (active)
3,Cc1cc(C)n(Cc2cnc(N3CCOCC3)s2)n1,0.31%
4,COc1ccc(-c2[nH]ncc2CN(C)Cc2cccnc2)c(F)c1,5.13%
5,Cc1ccc(/C=N/NC(=O)Cn2ccc(C(F)(F)F)n2)o1,-8.92%
6,COc1ccc(CN(C)C(=S)Nc2ccc(Cl)cc2Cl)cc1,4.79%
7,Cc1cccc(C(=O)Nc2nnc(Cc3c[nH]c4ccccc34)s2)c1,19.2%
8,CCOC(=O)C1CCN(C(=O)c2ccccc2N(C)S(=O)(=O)c2ccccc2)CC1,53.4% (active)
9,CC(CC(=O)O)C(=O)c1ccc(Cl)c([N+](=O)[O-])c1 (configuration not stated),-1.01%
10,Cc1cccc(NC(=S)NC(=O)c2ccc(Br)o2)c1,-3.34%
11,C/C(N)=C(/C#N)C(=O)COC(=O)c1cc(-c2cccc(Br)c2)nc2ccccc12,59.9% (active)
12,CN1CCN(C(=O)CCc2ncc(C(F)(F)F)cc2Cl)CC1,-6.47%
13,O=C(Oc1ccc([N+](=O)[O-])cc1)c1ccc(Cl)c(S(=O)(=O)N2CCCCC2)c1,56.8% (active)
14,Cn1c(=N)n(CC(O)c2ccccc2)c2ccccc21 (configuration not stated),3.48%
15,Oc1ccccc1C=NC1CCCCC1N=Cc1ccccc1O (configuration not stated),-8.81%
16,O=c1cnnc(Nc2ccccc2F)[nH]1,-2.35%
17,COCCn1c(SCC(=O)Nc2ccc3c(c2)CCC3)nc2ccccc2c1=O,59.6% (active)
18,OCCC1CN(Cc2cccc(OC3CCCC3)c2)CCN1Cc1ccsc1 (configuration not stated),80.5% (active)
19,O=C(c1ccc(-c2ccccc2)cc1)C1CCCN(C(=O)c2cncs2)C1 (configuration not stated),58.5% (active)
20,CC(C)Oc1ccc(CCc2nnc(SCC(=O)O)n2-c2ccccc2)cc1,-8.77%
21,O=C(NC1CCN(Cc2ccccc2)CC1)c1ccccc1F,62.4% (active)
22,O=C(NCC1COc2ccccc2O1)C1(c2ccccc2)CCCC1 (configuration not stated),4.71%
23,O=C(CN1C(=O)/C(=C\c2ccccc2F)SC1=S)Nc1nc2ccccc2s1,-3.34%

# Reference: PubChem BioAssay AID1063 (University of Pittsburgh Molecular Library Screening Center, 2008)
